Screening results: PubChem, ICCB-Longwood Screening Facility, Harvard Medical School
Polio RdRp inh – poliovirus RNA polymerase inhibition; P03300; poliovirus polymerase elongation, fluorescence polarization; stronger effect = lower value; % elongation, % (compound at 16.7 µg/mL); actives 0.66% (n = 150,000); AID 588519; in the data active = % elongation below about 90%
Mtb MenB inh – Mtb MenB enzyme inhibition | MenB enzyme assay, absorbance read-out | inhibition, % (concentration not given with the values) | actives 0.43% (n = 100,000) | P9WNP5; in the data active = inhibition above about 21%, passing the limit was not always enough
MbtI inh – blocks the Mycobacterium tuberculosis siderophore enzyme MbtI; P9WFX0; actives 0.89% (n = 100,000); purified MbtI enzyme, fluorescence intensity read-out; AID 493033; inhibition, % (concentration not given with the values); in the data active = inhibition mostly above about 56%, no sharp cut-off; inactive = mostly below about 77%
Target sequence (P9WFX0 whole entry, looked up): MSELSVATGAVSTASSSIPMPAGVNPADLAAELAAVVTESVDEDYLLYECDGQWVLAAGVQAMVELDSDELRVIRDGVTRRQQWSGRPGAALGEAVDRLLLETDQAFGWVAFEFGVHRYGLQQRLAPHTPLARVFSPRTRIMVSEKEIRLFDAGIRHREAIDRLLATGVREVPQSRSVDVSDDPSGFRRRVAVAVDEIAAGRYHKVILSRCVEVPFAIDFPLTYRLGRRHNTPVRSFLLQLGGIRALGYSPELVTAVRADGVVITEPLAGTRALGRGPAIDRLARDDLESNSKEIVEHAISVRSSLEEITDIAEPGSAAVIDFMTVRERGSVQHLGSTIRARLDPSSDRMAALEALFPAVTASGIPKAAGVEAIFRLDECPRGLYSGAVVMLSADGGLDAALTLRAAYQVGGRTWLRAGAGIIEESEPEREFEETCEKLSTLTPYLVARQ
AID504770 – growth inhibitors of E. coli YBA685 in a screen for V. cholerae RctB (chromosome II replication) inhibitors | E. coli YBA685 rctB-dependent plasmid, OD600 growth, 3 h; stronger effect = lower value | z-score (test concentration not listed) | actives 0.27% (n = 130,000); in the data active = z-score below about -2, passing the limit was not always enough
Large screens that a line does not name were inactive. Hits are enriched below; roughly 1.4% of the tested compounds scored in any of these assays.

O=C1C=CC(=O)N1CCc1ccccc1	MbtI inh 93 (no result: Mtb MenB inh)
O=C(c1cc(=O)[nH]c2ccccc12)N1CCCc2ccccc21	none (no result: Polio RdRp inh)
CCOc1cc(C#N)c(-n2nnc3c(sc4nc(C)cc(C)c43)c2=O)cc1OCC	Polio RdRp inh 78.0 (no result: Mtb MenB inh, MbtI inh, AID504770)
COC(=O)/C=C1/OC(c2ccccc2)=CC1=O	MbtI inh 89.4
Cc1cccc(N2CCCn3c2nc2c3c(=O)n(C)c(=O)n2C)c1	none
Cc1noc(C)c1CSc1ncccc1C(=O)N1CCN(S(=O)(=O)c2ccccc2C#N)CC1	none
COC(=O)c1ccsc1N1C(=O)C=CC1=O	MbtI inh 94 (no result: Polio RdRp inh)
O=c1[nH]c(-c2ccco2)nc2sc3c(c12)CCCC3	none (no result: Mtb MenB inh)
N#CC(C#N)=NNc1ccccc1	AID504770 -3.6
COC(=O)/C=C/C(=O)Nc1ccccc1	MbtI inh 101
CC1(C)Cc2[nH]c(=S)c(C#N)cc2CO1	none
O=C(Cn1c(C(=O)NCc2ccco2)cc2sccc21)c1ccccc1	Mtb MenB inh 24
COc1ccc2c(c1)nc(SCC(=O)C(C)(C)C)n2C	MbtI inh 53
CCOc1cc(C(C#N)N2CCOCC2)ccc1OC (stereo unspecified)	none (no result: Polio RdRp inh, Mtb MenB inh, MbtI inh)
N#C/C(=C(/O)C1CC1)c1nc2ccccc2s1	MbtI inh 91.5 (no result: Mtb MenB inh)
Cc1cccc(N2C(=O)CC(Sc3ncn[nH]3)C2=O)c1 (stereo unspecified)	MbtI inh 99
Cc1ccc(-n2c(C)cc(/C=N/NC3CCS(=O)(=O)C3)c2C)cc1 (stereo unspecified)	none
CC1Cc2ccccc2N1C(=O)c1ccc(Cl)cc1 (stereo unspecified)	none
CN(C(=O)CSc1nncn2c1cc1sccc12)c1ccccc1	Mtb MenB inh 33
CCOc1cc(C(=S)N2CCOCC2)ccc1OC	Polio RdRp inh 65 (no result: MbtI inh)
CCC(=O)c1ccc(N2CCN(C(=O)c3ccco3)CC2)c(F)c1	none
CCc1ccccc1NC(=O)CCC(=O)O	Mtb MenB inh 32
Cc1c(C(=O)NN=Cc2ccc(-c3ccc(Cl)c(C(=O)O)c3)o2)sc(N)c1C#N	none
COc1c(O)cc2c(c1O)C1OC(CO)C(O)C(O)C1OC2=O (stereo unspecified)	Mtb MenB inh 43 (no result: AID504770)
Cc1ccc(CSc2nc(N)cc(N)n2)cc1	Mtb MenB inh 36
CCN1CCN(CC(=O)Nc2ccc(Cl)cn2)CC1	none
Cc1c(P(=S)(N2CCOCC2)N2CCOCC2)cc(C#N)n1C	Polio RdRp inh 80, MbtI inh 94
Cc1ccc(-c2nc(CSCC(=O)NCCN3CCN(c4cccc(Cl)c4)CC3)c(C)o2)cc1	none
CCCN1C(=O)/C(=C/c2ccc(C)o2)NC1=S	MbtI inh 63
CC(OC(=O)c1ccc2ncsc2c1)C(=O)Nc1ccc(S(N)(=O)=O)cc1 (stereo unspecified)	none
O=C(c1cnoc1)c1cc(Cl)cc(Cl)c1O	none (no result: Mtb MenB inh)
CN(C)C(=O)N1CCN(S(=O)(=O)c2ccccc2)CC1	Mtb MenB inh 37
COc1ccc(S(=O)(=O)C(F)(F)F)cc1NC(C)=O	none (no result: Mtb MenB inh)
NC(=S)N1C(c2ccccc2)CCN1c1ccccc1 (stereo unspecified)	none
O=C(Cn1c2ccc(F)cc2c2nc3n(c(=O)c21)CCS3)N1CCCC1	Mtb MenB inh 30
COC(=O)c1nc(S(C)(=O)=O)ncc1Cl	AID504770 -2.7
CCS(=O)(=O)c1ccc2oc(SCC(=O)N3CC(C)OC(C)C3)nc2c1 (stereo unspecified)	none
Cc1ccc2nc3sc(C(=O)O)c(N)c3cc2c1	none
Cc1cnc(C)c(N(C)C)n1	Polio RdRp inh 57.0, Mtb MenB inh 31.3
Cc1ccc(NC(=O)c2cc3c(Cl)nc4ccc(C)cc4c3s2)c(Cl)c1	Polio RdRp inh 63.0 (no result: Mtb MenB inh, MbtI inh, AID504770)
COC(=O)c1ccc(O)c(C(=O)OC)c1	Polio RdRp inh 0.0
N#Cc1c(=O)n(O)c2ccccc2[n+]1[O-]	AID504770 -4.3
c1ccc(-c2nc(NC3CCCCC3)s[n+]2-c2ccccc2)cc1	MbtI inh 90.9 (no result: Mtb MenB inh)
CCOC(=O)CN=C(c1ccccc1)c1ccccc1	none (no result: MbtI inh)
S=c1nc(C2CC2)[nH]c2ccccc12	MbtI inh 92
CCN(CC)C(=O)c1sc(NC(=S)Nn2cnnc2)c(C(=O)OC)c1C	MbtI inh 55
CCCCNc1nc2ccccc2n1CC(=O)N1CCc2ccccc21	none
CCC(C)C(=O)Nc1cccc(C(=O)O)c1 (stereo unspecified)	none
COc1ccc(C(=S)N2CCC(C)CC2)cc1	MbtI inh 72.1
CCOC(=O)c1ccc(C(=S)N2CCCC2)cc1	Polio RdRp inh 69, MbtI inh 77
O=c1c2c(F)c(F)c(F)c(F)c2on2c3c(cc12)CCCC3	Polio RdRp inh 87
O=C1/C(=C/c2c(F)cccc2Cl)N2CCC1CC2	none (no result: Polio RdRp inh, Mtb MenB inh, MbtI inh)
COc1ccc2c(c1)nc(SCC(C)O)n2C (stereo unspecified)	none (no result: Mtb MenB inh)
NC(=O)c1sc(-c2ccsc2)cc1NC(=O)/C=C/c1ccsc1	none
Cc1ccc(SC2=CCS(=O)(=O)C2)cc1	none (no result: Polio RdRp inh, Mtb MenB inh, MbtI inh)
N#CSCC(=O)N1c2ccccc2CCc2ccccc21	Mtb MenB inh 32.6
O=C(c1cccs1)N1CCN(C/C=C/c2ccccc2)CC1	Mtb MenB inh 42.6
O=c1c2ccccc2[se]n1-c1ccccc1	MbtI inh 103 (no result: AID504770)
COc1cc(/C=C/C(=O)O)cc(Cl)c1O	none
N#Cc1cccc(NC(=S)NC(=O)c2cccs2)c1	none
CCc1cc(=O)oc2cc(O)cc(O)c12	Mtb MenB inh 47
CC(=NCC(C)O)c1cc(Cl)ccc1O (stereo unspecified)	none (no result: Polio RdRp inh, Mtb MenB inh, MbtI inh)
CC(C)(C)c1ccc(-c2nnc(-c3ccc(N4CCOCC4)cc3)o2)cc1	Mtb MenB inh 35
CCCc1n[nH]c(=S)n1N	MbtI inh 69
Cc1cc(C)nc(SCCSc2nc(C)cc(C)n2)n1	Mtb MenB inh 33.9
CC1CCCCC1NC(=O)C1CCCN(c2nnc(-n3cccc3)s2)C1 (stereo unspecified)	none
COc1cc(-c2nnc(-c3ccc(N4CCOCC4)cc3)o2)cc(OC)c1OC	none
CCOC(=O)c1sc(CN2CCN(c3cccc(Cl)c3)CC2)nc1C	none (no result: Polio RdRp inh, Mtb MenB inh, MbtI inh)
CC(=O)NC1(c2ccccc2)CCN(C(=O)c2cccs2)CC1	none
Cc1ccc(N2C(=O)c3ccccc3C2=O)cc1	none
CC1(C)CC(=O)C2=C(C1)N=C1c3ccccc3C(=O)C1C2c1ccc(O)c(O)c1 (stereo unspecified)	MbtI inh 85 (no result: Polio RdRp inh, Mtb MenB inh)
CCCc1cc2ccccc2o1	Mtb MenB inh 32
O=C(c1cnoc1)c1ccccc1O	Polio RdRp inh 83.0
COc1ccc(NS(=O)(=O)c2ccc3oc(SC/C(O)=C(\C#N)c4nc5ccccc5s4)nc3c2)cc1	none
CC(=O)N1CCC(N)=N1	none
O=C1NC(=S)N(c2ccccc2)C(=O)/C1=C/C=C/c1ccco1	none
CCC(C(=O)NC1CCCC1)N(C(=O)Cn1nnc(-c2ccc(C)cc2)n1)c1ccc2c(c1)OCCO2 (stereo unspecified)	Mtb MenB inh 33
Cc1nnc(SCC(=O)Nc2ccc(Cl)cc2Cl)n1C	none (no result: Mtb MenB inh)
O=C(O)CCC(=O)N1CC(=O)Nc2ccccc21	none (no result: MbtI inh)
N#CSc1cnc(NC2CCCCC2)s1	MbtI inh 74
CCCn1c2ccc(F)cc2c2nc3n(c(=O)c21)CCS3	none
O=C1CSCC(=O)N1Cc1cccc(C(F)(F)F)c1	none (no result: Polio RdRp inh, Mtb MenB inh, MbtI inh)
CCCCC1CCC(C(=O)O)CC1 (stereo unspecified)	none (no result: Mtb MenB inh)
O=S1(=O)N=C(Nc2ccc(N3CCCCC3)c(Cl)c2)c2ccccc21	none
Cc1ccc(/C=C2/C(=O)/C(=C/c3ccc(C)o3)C3CCC2N3C)o1	none
